Experimental data as given in PubChem BioAssay (Tox21).
Results filed as inconclusive are left out. Calls of active or inactive are those of the source. Unless noted, calls come from the whole dose curve; as a rule, active = well fitted curve in the direction sought with a large enough effect in the repeat runs; inconclusive = weak or mixed curves; inactive = no such curve, though single readings can be large; an effect the other way counts as inactive or inconclusive.

Legend:
[1] = qHTS assay to identify small molecule antagonists of the glucocorticoid receptor (GR) signaling pathway - cell viability counter screen (AID 720693); note: nearly all actives have a fitted effect of over 55% in size
[2] = qHTS assay for identifying genotoxic compounds that show differential cytotoxicity against isogenic chicken DT40 cell lines with known DNA damage response pathways - wild type cell line (AID 743012); note: nearly all actives have a fitted effect of over 60% in size; note: potency is the fitted concentration of half-maximal effect
Summary of the method: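 Wild-type DT40 cells (300/well) exposed to compounds for 40 hours at 37 C/5% CO2. Viability read by CellTiter-Glo luminescence after 30 min at room temperature.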

[3] = qHTS assay for identifying genotoxic compounds that show differential cytotoxicity against isogenic chicken DT40 cell lines with known DNA damage response pathways - Rev3 mutant cell line (AID 743014); note: nearly all actives have a fitted effect of over 55% in size; note: potency is the fitted concentration of half-maximal effect
[4] = qHTS assay for identifying genotoxic compounds that show differential cytotoxicity against isogenic chicken DT40 cell lines with known DNA damage response pathways - Rad54/Ku70 mutant cell line (AID 743015); note: nearly all actives have a fitted effect of over 60% in size; note: potency is the fitted concentration of half-maximal effect
[5] = qHTS assay to identify small molecule antagonists of the estrogen receptor alpha (ER-alpha) signaling pathway - cell viability counter screen (AID 743074; calls by dose curve;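 note: HEK293 cells carrying ER-alpha-UAS-bla reporter stimulated with 17beta-estradiol; nearly all actives have a fitted effect of over 45% in size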; note: potency is the fitted concentration of half-maximal effect)
[6] = qHTS assay to identify small molecule antagonists of the estrogen receptor alpha (ER-alpha) signaling pathway using the BG1 cell line - cell viability counter screen (AID 743081);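 note: compound given together with 17beta-estradiol as the ER stimulus; series mostly up to about 70 µM; nearly all actives have a fitted effect of over 45% in size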
Aromatase (Homo sapiens) = Aromatase (Homo sapiens) (UniProt P11511); assay: qHTS assay to identify aromatase inhibitors (AID 743083); note: series mostly up to about 70 µM; nearly all actives have a fitted effect of over 55% in size
Chain of Aromatase (Homo sapiens) (P11511 whole entry, looked up): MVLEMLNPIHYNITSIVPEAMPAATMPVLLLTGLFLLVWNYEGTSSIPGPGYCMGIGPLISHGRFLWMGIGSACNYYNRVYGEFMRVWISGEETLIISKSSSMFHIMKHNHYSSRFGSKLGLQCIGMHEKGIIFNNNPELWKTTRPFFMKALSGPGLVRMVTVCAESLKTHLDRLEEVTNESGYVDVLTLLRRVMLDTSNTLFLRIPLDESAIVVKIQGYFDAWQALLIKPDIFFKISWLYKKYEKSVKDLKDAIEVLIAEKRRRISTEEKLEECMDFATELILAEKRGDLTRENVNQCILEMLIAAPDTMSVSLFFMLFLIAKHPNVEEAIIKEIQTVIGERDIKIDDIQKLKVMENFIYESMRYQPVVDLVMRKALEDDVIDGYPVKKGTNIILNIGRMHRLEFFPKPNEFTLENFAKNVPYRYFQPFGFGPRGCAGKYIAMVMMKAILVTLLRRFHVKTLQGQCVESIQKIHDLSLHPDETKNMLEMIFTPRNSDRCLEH

[7] = qHTS assay to identify aromatase inhibitors - cell viability counter screen (AID 743084);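 note: cells stimulated with testosterone during compound exposure; nearly all actives have a fitted effect of over 55% in size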
[8] = qHTS assay to identify small molecule antagonists of the androgen receptor (AR) signaling pathway - cell viability counter screen (AID 743033; note: nearly all actives have a fitted effect of over 45% in size)
[9] = qHTS assay to identify small molecule antagonists of the androgen receptor (AR) signaling pathway using the MDA cell line - cell viability counter screen (AID 743041; note: nearly all actives have a fitted effect of over 45% in size)
Summary of the method: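 MDA-kb2 AR-luc cells (MMTV-luciferase, AR/GR responsive) treated with compounds plus R1881 agonist for 16 h at 37C. CellTiter-Fluor added at 15.5 h; fluorescence read after 30 min in the same wells.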

[10] = qHTS assay to identify small molecule antagonists of the thyroid receptor (TR) signaling pathway - cell viability counter screen (AID 743064); note: nearly all actives have a fitted effect of over 50% in size
Summary of the method: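 In rat pituitary GH3.TRE-Luc reporter cells co-exposed to compound and 1 nM T3 for 23.5 h, cytotoxicity was assessed with CellTiter-Fluor in the same wells, read by fluorescence.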

[11] = qHTS assay to identify small molecule antagonists of the thyroid receptor (TR) signaling pathway (AID 743065)
Summary of the method: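 GH3.TRE-Luc rat pituitary cells (two TREs driving luciferase) were dosed with compound, then stimulated with 1 nM T3 (final) for 23.5 h at 37 C. ONE-Glo luminescence was the read-out, with CellTiter-Fluor fluorescence as the cytotoxicity counter-screen.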

[12] = tested on: thyroid hormone receptor (rat, GH3 cells); assay: qHTS assay to identify small molecule agonists of the thyroid receptor (TR) signaling pathway (AID 743066; calls by dose curve)
[13] = molecular target: Estrogen receptor (Homo sapiens) (UniProt P03372); assay: qHTS assay to identify small molecule antagonists of the estrogen receptor alpha (ER-alpha) signaling pathway (AID 743069; active = well fitted curve in the direction sought with a large enough effect in the signal ratio in the repeat runs, not every such curve was filed as active; the % refers to the signal ratio)
Chain of Estrogen receptor (Homo sapiens) (P03372 whole entry, looked up): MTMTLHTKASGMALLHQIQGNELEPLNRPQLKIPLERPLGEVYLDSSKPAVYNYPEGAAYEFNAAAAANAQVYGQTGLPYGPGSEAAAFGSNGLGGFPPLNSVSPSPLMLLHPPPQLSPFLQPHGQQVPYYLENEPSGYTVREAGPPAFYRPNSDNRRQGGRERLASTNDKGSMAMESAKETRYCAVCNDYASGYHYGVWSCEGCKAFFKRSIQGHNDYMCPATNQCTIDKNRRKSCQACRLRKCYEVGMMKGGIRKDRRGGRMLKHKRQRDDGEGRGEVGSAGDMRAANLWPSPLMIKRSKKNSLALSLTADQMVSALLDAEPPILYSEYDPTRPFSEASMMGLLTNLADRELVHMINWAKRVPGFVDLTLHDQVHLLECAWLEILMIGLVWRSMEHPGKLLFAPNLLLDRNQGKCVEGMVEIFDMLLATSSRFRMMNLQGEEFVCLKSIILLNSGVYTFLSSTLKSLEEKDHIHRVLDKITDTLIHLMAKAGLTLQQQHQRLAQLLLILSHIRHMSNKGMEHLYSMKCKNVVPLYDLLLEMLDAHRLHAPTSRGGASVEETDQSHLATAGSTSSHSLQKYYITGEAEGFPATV
Summary of the method: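 HEK293 ER-alpha-UAS-bla GripTite cells, held overnight in 2% charcoal-stripped FBS, 5,000 cells/well, preincubated 4 h, then compound plus 17beta-estradiol for 18 h at 37C. Beta-lactamase read by LiveBLAzer B/G FRET substrate, 2 h at room temperature.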

[14] = molecular target: Estrogen receptor (Homo sapiens) (UniProt P03372); assay: qHTS assay to identify small molecule agonists of the estrogen receptor alpha (ER-alpha) signaling pathway (AID 743075; calls by dose curve)
[15] = molecular target: Estrogen receptor (Homo sapiens) (UniProt P03372); assay: qHTS assay to identify small molecule agonists of the estrogen receptor alpha (ER-alpha) signaling pathway using the BG1 cell line (AID 743079); note: nearly all actives have a fitted effect of over 20% in size; note: potency is the fitted concentration of half-maximal effect
[16] = qHTS assay to identify small molecule antagonists of the estrogen receptor alpha (ER-alpha) signaling pathway using the BG1 cell line (AID 743080; calls by dose curve;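 note: BG1 cells stimulated with 17beta-estradiol alongside compound; series mostly up to about 70 µM; nearly all actives have a fitted effect of over 25% in size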)
Summary of the method: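 Endogenous full-length ER-alpha in BG1-Luc-4E2 cells drives a stably integrated 4×ERE luciferase gene; compounds were tested against 17beta-estradiol over 21.5 h, with luminescence and multiplexed viability fluorescence recorded.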

[17] = molecular target: Androgen receptor (Homo sapiens) (UniProt P10275); assay: qHTS assay to identify small molecule antagonists of the androgen receptor (AR) signaling pathway (AID 743035; active = well fitted inhibition curve with a large enough effect in the signal ratio in the repeat runs, not every such curve was filed as active; the % refers to the signal ratio)
Chain of Androgen receptor (Homo sapiens) (P10275 whole entry, looked up): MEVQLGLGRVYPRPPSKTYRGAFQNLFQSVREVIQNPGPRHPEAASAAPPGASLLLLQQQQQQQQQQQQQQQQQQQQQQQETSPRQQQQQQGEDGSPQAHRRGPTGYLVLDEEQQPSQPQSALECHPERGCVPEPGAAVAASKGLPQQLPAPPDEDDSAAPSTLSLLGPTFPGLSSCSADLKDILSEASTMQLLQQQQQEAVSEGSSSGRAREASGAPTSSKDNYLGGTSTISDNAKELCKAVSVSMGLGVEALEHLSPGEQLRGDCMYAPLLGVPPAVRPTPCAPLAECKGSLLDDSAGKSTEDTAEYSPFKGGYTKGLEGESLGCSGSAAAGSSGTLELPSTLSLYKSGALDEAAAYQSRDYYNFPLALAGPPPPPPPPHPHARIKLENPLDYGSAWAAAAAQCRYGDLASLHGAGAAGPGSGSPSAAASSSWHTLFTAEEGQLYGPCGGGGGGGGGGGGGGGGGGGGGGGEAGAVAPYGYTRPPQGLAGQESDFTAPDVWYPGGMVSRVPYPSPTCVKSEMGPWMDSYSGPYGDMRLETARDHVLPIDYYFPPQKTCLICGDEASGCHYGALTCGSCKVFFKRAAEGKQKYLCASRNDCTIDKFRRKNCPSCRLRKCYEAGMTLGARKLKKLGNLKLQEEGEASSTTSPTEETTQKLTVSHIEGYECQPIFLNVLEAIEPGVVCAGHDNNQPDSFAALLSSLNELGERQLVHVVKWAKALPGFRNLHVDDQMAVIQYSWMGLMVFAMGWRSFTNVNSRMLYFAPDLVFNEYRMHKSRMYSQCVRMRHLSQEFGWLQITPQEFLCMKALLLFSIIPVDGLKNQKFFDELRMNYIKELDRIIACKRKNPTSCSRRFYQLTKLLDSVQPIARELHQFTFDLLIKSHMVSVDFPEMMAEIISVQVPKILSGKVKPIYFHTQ
Summary of the method: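 HEK293 cells stably carrying UAS-beta-lactamase reporter, 2,000/well, given compounds plus R1881 agonist and incubated 16 h at 37C. LiveBLAzer B/G FRET substrate then added for 2 h at room temperature before fluorescence reading.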

[18] = molecular target: Androgen receptor (Homo sapiens) (UniProt P10275); assay: qHTS assay to identify small molecule agonists of the androgen receptor (AR) signaling pathway (AID 743036; active = well fitted activation curve with a large enough effect in the signal ratio in the repeat runs, with a control signal flat, not every such curve was filed as active; the % refers to the signal ratio)
Summary of the method: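 Cell-based FRET reporter assay: HEK293 line with a UAS-beta-lactamase construct, compounds added in DMSO, 16 h exposure at 37C, then 2 h substrate step at room temperature and fluorescence intensity read.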

[19] = molecular target: Androgen receptor (Homo sapiens) (UniProt P10275); assay: qHTS assay to identify small molecule agonists of the androgen receptor (AR) signaling pathway using the MDA cell line (AID 743040; note: nearly all actives have a fitted effect of over 20% in size)
Summary of the method: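 MDA-kb2 breast carcinoma cells carrying MMTV-luciferase (responsive to AR and GR), plated 5 h then treated 16 h with compounds at 37C, 0% CO2. Read-out was ONE-Glo luminescence after 30 min at room temperature.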

Measured: Potency

C[C@H]1COc2c(C3(N)CC3)c(F)cc3c(=O)c(C(=O)O)cn1c23
inactive: [1] | [2] | [3] | [4] | [5] | [6] | Aromatase (Homo sapiens) | [7]

Cc1nc2ccc(Cl)cc2[nH]1
not listed: [3] | [17] | [18] | [19]
inactive: all other assays above

CCOC(=O)c1ccc(N(C)C)cc1
active: [15] 54.5 µM
not listed: [3] | [8] | [10] | [13] | [16] | [17] | [18] | [19]
inactive: all other assays above

O=C(O)COc1ccc2ccccc2c1
not listed: [2] | [10] | [17] | [18] | [19]
inactive: all other assays above

CCOC(=O)[C@H](CCc1ccccc1)N[C@H]1CS[C@H](c2cccs2)CN(CC(=O)O)C1=O
not listed: [3]
inactive: all other assays above

O=C1CC2(CCCC2)CC(=O)N1CCNCC1COc2ccccc2O1 (stereo not drawn)
inactive: [1] | [10] | [12] | [6] | Aromatase (Homo sapiens)
active: [2] 21.1 µM | [3] 26.6 µM | [4] 26.6 µM | [5] 21.3 µM

COC(=O)N/N=C/c1c[n+]([O-])c2ccccc2[n+]1[O-]
not listed: [3] | [4] | [17] | [18] | [19]
inactive: all other assays above

COc1cc2nc(N3CCN(C(=O)C4CCCO4)CC3)nc(N)c2cc1OC (stereo not drawn)
not listed: [8] | [9] | [10] | [17] | [18] | [19]
inactive: all other assays above

CC(=O)OC/C=C(/C)CCC=C(C)C
not listed: [3] | [9] | [17] | [18] | [19]
inactive: all other assays above
